# IMPase Li cell: qHTS Assay for Identifying the Cell-Membrane Permeable IMPase Inhibitors: Potentiation with Lithium | CHO-M1 cells, IP1 TR-FRET (IP-One), carbachol + lithium | Potency, µM (doses to about 59.4 µM), inactives show top-dose activity, negative = IMPase inhibition, usual class: inhibitors | hit rate 0.35% among 210,000 | AID 1457, 2008;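 further: IP1 builds up when IMPase is blocked and the TR-FRET signal falls; potency means the concentration at half of the fitted maximal effect; plate controls were basal vehicle for no effect and high inhibitor control for full effect; nearly all actives have a fitted effect of over 50% in size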
#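 CHO cells stably expressing M1 receptor (2000/well) were cultured 16–30 h, then exposed to compounds with a small lithium addition for 30 min at 37C. IP1 was measured by TR-FRET competition; AC50 from Hill fits.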
# PNC inhibitor: High Content Assay for Compounds that inhibit the Assembly of the Perinucleolar Compartment; PC3M PTB-GFP, PNC prevalence imaging, 16 h; hits give low values; activity change (PNC), negative = inhibition, % at 10 µM; hit rate 3.1% among 140,000;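 active means readout at or below -70, meaning at least 70% loss of cells showing the perinucleolar compartment, a nuclear body marking cancer cells; inconclusive means readout between -30 and a set limit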;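 further: plate controls were DMSO wells for no effect and camptothecin positive control wells for full effect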
#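 Compounds are pinned in duplicate onto adhered PC3M cells stably expressing GFP-tagged PTB and incubated 16 h at 37 C. Cells are then fixed, nuclei stained with Hoechst, and PNC-positive cells counted.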
# 15-hLO-2 inh: qHTS Assay for Inhibitors of 15-hLO-2 (15-human lipoxygenase 2) | Polyunsaturated fatty acid lipoxygenase ALOX15B (Homo sapiens), O15296 | purified 15hLO-2, xylenol orange hydroperoxide absorbance | Potency, µM (series often up to 57.1 µM), for the others: at the highest dose activity change, negative = inhibition, most hits filed as inhibitors | hit rate 0.56% among 110,000 | AID 881, 2007; further: potency means the concentration at half of the fitted maximal effect; nearly all actives have a fitted effect of over 60% in size
#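 Read-out: hydroperoxide product oxidises ferrous iron, measured as xylenol orange complex via the 573-to-405 nm absorbance ratio after 30 min. Reaction: 50 nM enzyme, 15 min compound preincubation, 45 uM arachidonic acid, 90 min RT, Hepes pH 7.5 with Triton X-100.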
# IMPase inh: qHTS Assay for Identifying the Cell-Membrane Permeable IMPase Inhibitors. CHO-M1 cells, IP1 accumulation, HTRF TR-FRET ratio. inhibition (IP1 accumulation), % at 46.1 µM. 120,000 tested, under 10 active. AID 901, 2007; active means well fitted curve in the direction sought with a large enough effect in the signal ratio, not every such curve was filed as active; inconclusive means small, poorly fitted or top-dose-only effect, or a change in a side signal; inactive means no such curve, though single readings can be large or run the other way; the % refers to the signal ratio;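 further: cells stimulated with carbachol in lithium chloride buffer; plate controls were DMSO basal wells for no effect and reference inhibitor wells for full effect; higher means more IMPase inhibition seen as more IP1 and lower FRET ratio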
#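 The IP-One HTRF competitive assay in carbachol-stimulated CHO-M1 cells quantifies cellular IP1. Compounds spanned up to 46 uM final, and activity is expressed as AC50 from concentration-response fits of the ratio and donor data.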
# ALOX12 inhib: qHTS Assay for Inhibitors of 12-hLO (12-human lipoxygenase). Polyunsaturated fatty acid lipoxygenase ALOX12 (Homo sapiens), P18054. Potency, µM (series often up to 57.1 µM), without a hit: at the top dose activity change, negative = inhibition, actives largely listed as inhibitors. purified 12-hLO, xylenol orange hydroperoxide absorbance. hit rate 0.12% among 150,000; further: potency means the concentration at half of the fitted maximal effect; nearly all actives have a fitted effect of over 55% in size
# Target sequence (P18054 whole entry, looked up): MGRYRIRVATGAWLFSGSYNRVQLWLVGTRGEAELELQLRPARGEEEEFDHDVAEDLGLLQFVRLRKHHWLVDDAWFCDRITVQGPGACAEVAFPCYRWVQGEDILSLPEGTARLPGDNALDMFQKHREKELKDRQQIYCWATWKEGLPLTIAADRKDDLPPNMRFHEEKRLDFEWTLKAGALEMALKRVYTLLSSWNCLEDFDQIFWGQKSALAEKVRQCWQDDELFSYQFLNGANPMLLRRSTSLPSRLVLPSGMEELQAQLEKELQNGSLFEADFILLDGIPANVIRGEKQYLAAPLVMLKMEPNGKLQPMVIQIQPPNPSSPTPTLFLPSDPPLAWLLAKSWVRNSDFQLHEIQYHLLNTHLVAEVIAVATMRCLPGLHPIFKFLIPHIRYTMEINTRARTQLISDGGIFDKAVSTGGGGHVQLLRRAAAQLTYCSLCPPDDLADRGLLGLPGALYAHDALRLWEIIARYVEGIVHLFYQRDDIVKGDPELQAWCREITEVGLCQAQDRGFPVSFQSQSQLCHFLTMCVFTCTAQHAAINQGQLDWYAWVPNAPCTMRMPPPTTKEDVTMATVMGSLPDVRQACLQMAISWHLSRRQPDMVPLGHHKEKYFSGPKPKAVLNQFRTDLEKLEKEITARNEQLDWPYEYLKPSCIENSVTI
#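 150 nM 12hLO, 25 mM Hepes pH 7.0 + 0.01% Triton X-100; cpd preinc 15 min RT; 40 uM arachidonic acid, 30 min RT; Fe-XO 30 min; A573/A405 ratio as read-out.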
# * = called active by the depositor; ? = inconclusive; . = no result given; [ ] = another dose, or the depositor's remark. The full list was thinned out, with hits kept by preference. Unless noted, the call rests on the fitted dose curve; in most records, active means well fitted curve in the direction sought with a large enough effect; inconclusive means small, poorly fitted or top-dose-only effect, or another doubt; inactive means no such curve, though single readings can be large; an effect the other way counts as inactive or inconclusive. Unless noted, on the % scale 0 is the no-effect control and ±100 the full control effect.
SMILES,IMPase Li cell,PNC inhibitor,15-hLO-2 inh,IMPase inh,ALOX12 inhib
CC(C)=CC(=O)Nc1nnc(-c2ccccc2)s1,0%,-23,-5%,-13,1%
COc1cc(C2C(C#N)=C(N)Oc3cc(O)ccc32)cc(OC)c1OC (stereo not given),2%[38.3 µM],-91*,-6%,4,0%
CCOc1nc(Nc2ccc(OC)cc2)nc(OCC)n1,19%[38.3 µM],?,1%,-5,0%
Cc1c(C(=O)OCCOc2ccccc2)[nH]c2c1C(=O)CC(c1ccccc1Cl)C2 (stereo not given),.,.,.,11,.
NC(=O)CC[C@H](NC(=O)c1ccc(F)cc1)C(=O)OCC(=O)Nc1c(F)c(F)c(F)c(F)c1F,1%,-92*,.,.,2%
COc1cccc(NC(=O)c2ccccc2-c2nc(-c3cccc(C)c3)no2)c1,7%[38.3 µM],-139*,-2%,0,-6%
O=[N+]([O-])c1ccccc1OCCOCCOc1cccc2cccnc12,-5%,-86*,.,.,-6%
O=C(CC(Nc1ccccc1Cl)C(=O)O)c1ccccc1 (stereo not given),2%,.,.,.,.
Cc1ccc(-c2noc(CCC(=O)NCc3ccco3)n2)cc1,18%[38.3 µM],22,-19%,-3,-5%
CC(=O)N=C(N)Sc1nc2ccccc2[nH]1,13%,-100*,.,-9,3%
CCn1c(CNc2ccc(F)cc2)nnc1SCC(=O)OC1CCCCC1,-7%[38.3 µM],-114*,-3%,2,-4%
Cc1nc(=O)cc(-c2ccccc2)n1-c1ccccc1,-4%[38.3 µM],-108*,-4%,-5,-3%
O=C(O)CCCCNCc1ccccc1,28%[38.3 µM],-13,-2%,-5,4%
Cc1cc(O)c(NC(=S)NC(=O)c2ccc(-c3ccc(Cl)cc3)o2)cc1C,-7%,10,13µM*,9,?
COc1ccc(CCNC(=O)CN(C)S(=O)(=O)c2cccs2)cc1OC,17%[38.3 µM],23,4%,4,0%
O=C(CSc1oc(-c2ccc(F)cc2)nc1S(=O)(=O)c1ccc(F)cc1)NCC1CCCO1 (stereo not given),-7%,246,.,6,5%
COc1ccc(S(=O)(=O)N2CCOCC2)cc1NC(=O)COC(=O)C1COc2ccccc2O1 (stereo not given),1%,-92*,.,.,1%
CCc1nnc(NC(=O)CSc2nnc(COc3ccccc3)n2-c2ccc(C)cc2)s1,0%[38.3 µM],23,0%,-17,-2%
COCCN(Cc1cc2cc(C)cc(C)c2nc1Cl)C(=O)Nc1ccccc1,8%,60,10%,14,0%
COc1ccc(C2C(C(=O)O)CC(=O)N2c2ccc(OC)cc2)cc1 (stereo not given),5%,-14,1%,-5,1%
CC(C)n1cc(/C=C2\NC(=O)N(c3cccc(Cl)c3)C2=O)c2ccccc21,24%[38.3 µM],55,-24%,-4,-6%
CC1CCN(c2ccc([N+](=O)[O-])cc2C(=O)O)CC1,-4%,26,.,-4,-5%
CCCn1c(C(O)c2ccc3c(c2)OCO3)nc2ccccc21 (stereo not given),-14%[38.3 µM],-100*,25%,9,-16%
CCCCN1CCc2c([nH]c3c(C)cccc23)C1=O,3%[38.3 µM],-87*,3%,8,5%
COc1ccccc1NC(=O)c1cnc(Nc2ccccc2OC)c2ccccc12,-1%,-86*,.,.,-1%
SMILES,IMPase Li cell,PNC inhibitor,15-hLO-2 inh,IMPase inh,ALOX12 inhib
COc1cccc(Nc2ncccc2C(=O)Nc2ccccc2)c1,0%[38.3 µM],-80*,25%,7,-3%
O=C(N/N=C/c1ccc(Cl)cc1Cl)c1n[nH]c2c1CCCC2,1%,-84*,.,.,3%
Cc1ccc(OCc2nnc(SCC(=O)Nc3cccc4ccccc34)n2-c2ccccc2)cc1,26%,-119*,.,11,-10%
COC(=O)c1c(-c2cccs2)csc1NC(=O)c1cccnc1,23%[38.3 µM],-100*,8%,4,-5%
Cc1ccc2nc(-c3ccc(SCC(=O)Nc4ccc5c(c4)OCCO5)nc3)[nH]c2c1,14%,15,.,.,0%
CC(=O)Nc1ncc2c(n1)CC(c1ccco1)CC2=O (stereo not given),19%[38.3 µM],-29,11%,-5,6%
